Laboratory results from PubChem BioAssay (Tox21).
Inconclusive results are not listed. Where a call stands in place of a potency, no number is given. Calls of active or inactive are those of the source. Calls come from the whole dose curve; as a rule, active = well fitted cell-killing curve with a large enough effect in the repeat runs; inconclusive = weak or mixed curves, or effect the other way; inactive = flat fitted curve, though single readings scatter.

Experiments:
[1] = cAMP Responsive Elements (CRE) small molecule antagonists, cell-based qHTS assay: qHTS cell viability counter screen (AID 2060913); note: nearly all actives have a fitted effect of over 40% in size
Method in brief: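 CRE-bla HEK293T cells (2,000/well, 18 h) given compound plus NKH477 0.25 uM final for 3 h at 37C; viability counter-screen by CellTiter-Glo luminescence in same wells after 30 min.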

[2] = cAMP Responsive Elements (CRE) small molecule agonists, cell-based qHTS assay: qHTS cell viability counter screen (AID 2060914);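 note: viability read after 3 h of compound exposure; nearly all actives have a fitted effect of over 50% in size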
Method in brief: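 HEK 293T CRE-bla; DMEM + 10% dialyzed FBS, 25 mM HEPES; 18 h pre-incubation; compound 3 h, 37 °C/5% CO2; CellTiter-Glo added after reporter read; luminescence after 30 min RT.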
Potency is the fitted concentration of half-maximal effect.

SMILES | Potency [1] | Potency [2]
C[C@H]1[C@@H]2Cc3ccc(O)cc3[C@@]1(C)CCN2C | inactive | inactive
BrCCCCCCBr | inactive | inactive
O=C(C(Cl)(Cl)Cl)C(Cl)(Cl)Cl | inactive | inactive
CNC(=O)Oc1ccccc1OC(C)C | inactive | inactive
NCCOS(=O)(=O)O | inactive | inactive
COc1ccc2c(c1OC)C(=O)O[C@@H]2[C@H]1c2cc3c(cc2CCN1C)OCO3 | inactive | inactive
O=c1oc2ccccc2c(O)c1C1CCCc2ccccc21 (stereo unspecified) | inactive | inactive
Cc1cccc(N=Nc2ccc(N(C)C)cc2)c1 | inactive | inactive
C[C@]12CC[C@H]3[C@@H](CCC4=CC(=O)CC[C@@H]43)[C@@H]1CC[C@@H]2OC(=O)CCc1ccccc1 | inactive | inactive
COC(=O)Nc1nc2ccccc2[nH]1 | inactive | inactive
CCCCP(CCCC)CCCC | inactive | inactive
BrC(Br)Br | inactive | inactive
CCOC(=O)C(C)OC(=O)c1cc(Oc2ccc(C(F)(F)F)cc2Cl)ccc1[N+](=O)[O-] (stereo unspecified) | inactive | inactive
O=C(NC(=O)c1c(F)cccc1F)Nc1cc(Cl)c(F)c(Cl)c1F | inactive | inactive
C/C=C/CC#N | inactive | inactive
CC(C)(C)NCC(O)c1ccccc1Cl (stereo unspecified) | inactive | inactive
COP(=O)(OC)OC(Br)C(Cl)(Cl)Br (stereo unspecified) | inactive | inactive
OCC(O)CCl (stereo unspecified) | inactive | inactive
O=C(CCl)Nc1ccccc1 | inactive | inactive
O=c1[nH]c2ccccc2c(=O)o1 | inactive | inactive
Cl[C@H]1OCCO[C@@H]1Cl | inactive | inactive
C[N+](C)(C)CC1CO1 (stereo unspecified) | inactive | inactive
O=Cc1ccc(Cl)cc1Cl | inactive | inactive
CCCCCCCCCCBr | inactive | inactive
Clc1ccccc1N1CCNCC1 | inactive | inactive

SMILES | Potency [1] | Potency [2]
c1nc[nH]n1 | inactive | inactive
Cc1nnc2n1-c1sc(CCC(=O)N3CCOCC3)cc1C(c1ccccc1Cl)=NC2 | inactive | inactive
COP(=S)(OC)SCN1C(=O)c2ccccc2C1=O | inactive | inactive
CCCCN(N=O)C(=N)N[N+](=O)[O-] | inactive | inactive
O=[N+]([O-])O[C@H]1CO[C@H]2[C@@H]1OC[C@H]2O[N+](=O)[O-] | inactive | inactive
OC(O)C(Cl)(Cl)Cl | inactive | inactive
C1CCC2CCCCC2C1 (stereo unspecified) | inactive | inactive
C(CCOCC1CO1)COCC1CO1 (stereo unspecified) | inactive | inactive
COP(=O)(OC)O/C(=C\Cl)c1cc(Cl)c(Cl)cc1Cl | inactive | inactive
Clc1ccccc1-c1ccccc1Cl | inactive | inactive
C=CC(=O)OCCO | inactive | inactive
CC1=C2C[C@H]3[C@@H](CC=C4C[C@@H](O)CC[C@@]43C)[C@@H]2CC[C@]12O[C@@H]1C[C@H](C)CN[C@H]1[C@H]2C | inactive | inactive
Clc1cc(Cl)c(-c2cc(Cl)c(Cl)cc2Cl)cc1Cl | inactive | inactive
C[C@]12CC[C@H]3[C@@H](CCC4=CC(=O)CC[C@@H]43)[C@@H]1CC[C@@H]2O | inactive | inactive
O=C(Cl)C(Cl)(Cl)Cl | inactive | inactive
CC(C)OS(C)(=O)=O | inactive | inactive
Cc1cccc(N)c1 | inactive | inactive
CC(=O)[O-].CC(=O)[O-].[Hg+2] | 8.63 µM (active) | 10.9 µM (active)
CCCC[N+](CCCC)(CCCC)CCCC | inactive | inactive
O=[N+]([O-])c1cc(C(F)(F)F)c(Cl)c([N+](=O)[O-])c1Cl | inactive | inactive
N#Cc1sc2c(=O)c3ccccc3c(=O)c=2sc1C#N | 61.1 µM (active) | 54.5 µM (active)
Oc1ccc(Cc2ccc(O)cc2)cc1 | inactive | inactive
CCC(C)(CC)c1cc(NC(=O)c2c(OC)cccc2OC)on1 | inactive | inactive
C[C@]12Cc3cn[nH]c3C[C@@H]1CC[C@@H]1[C@@H]2CC[C@@]2(C)[C@H]1CC[C@]2(C)O | inactive | inactive
CCCCc1c(C)nc(NCC)nc1OS(=O)(=O)N(C)C | inactive | inactive

SMILES | Potency [1] | Potency [2]
CON(C)C(=O)Nc1ccc(Br)c(Cl)c1 | inactive | inactive
COc1ccc(/C(=C/C(=O)N2CCOCC2)c2ccc(Cl)cc2)cc1OC | inactive | inactive
CCC(C)Cl (stereo unspecified) | inactive | inactive
CC(=O)[O-].CC(=O)[O-].O.O.O.[Pb+2] | inactive | inactive
CCCCn1cc[n+](C)c1 (tested in a mixture with another compound) | inactive | inactive
Cc1cc(OC(=O)N(C)C)nn1C(=O)N(C)C | inactive | inactive
O=[N+]([O-])c1cccc(CCl)c1 | inactive | inactive
CCN(CC)C(=O)SCc1ccc(Cl)cc1 | inactive | inactive
Clc1ccc(Cl)cc1 | inactive | inactive
CN(C)C(=O)Cl | inactive | inactive
COP(=S)(OC)Oc1cc(Cl)c(Br)cc1Cl |  | inactive
C#CC(O)(C=CCl)CC (stereo unspecified) | inactive | inactive
N#CN | inactive | inactive
O=Cc1ccco1 | inactive | inactive
CC[C@H](C)[C@H]1O[C@]2(C=C[C@@H]1C)C[C@@H]1C[C@@H](C/C=C(\C)[C@@H](O[C@H]3C[C@H](OC)[C@@H](O[C@H]4C[C@H](OC)[C@@H](NC)[C@H](C)O4)[C@H](C)O3)[C@@H](C)/C=C/C=C3\CO[C@@H]4[C@H](O)C(C)=C[C@@H](C(=O)O1)[C@]34O)O2 | 15.4 µM (active) | 19.3 µM (active)
Clc1cccc(C(Cl)(Cl)Cl)n1 | inactive | inactive
ClCCBr | inactive | inactive
C[C@@H](N)[C@@H](O)c1ccccc1 | inactive | inactive
CCOC(=O)C(c1c(O)c2ccccc2oc1=O)c1c(O)c2ccccc2oc1=O |  | inactive
O=C(O)CCl | inactive | inactive
c1ccc2c(c1)CCCC2 | inactive | inactive
COP(N)(=O)SC (stereo unspecified) | inactive | inactive
COP(=S)(OC)Oc1nc(Cl)c(Cl)cc1Cl | inactive | inactive
OC(Cc1ccccc1Cl)(Cn1[nH]cnc1=S)C1(Cl)CC1 (stereo unspecified) | inactive | inactive
CCNc1nc(NC(C)(C)C)nc(SC)n1 | inactive | inactive

SMILES | Potency [1] | Potency [2]
CC(C)c1ccc(O)cc1 | inactive | inactive
COc1cc(CCN)cc(OC)c1OC |  | inactive
COCCC#N | inactive | inactive
COP(=O)(OC)C(O)C(Cl)(Cl)Cl (stereo unspecified) | inactive | inactive
CNC(=O)NC(O)C(Cl)(Cl)Cl (stereo unspecified) | inactive | inactive
CCOC1Oc2ccc(OS(C)(=O)=O)cc2C1(C)C (stereo unspecified) | inactive | inactive
COc1cc2c(cc1OC)[C@@]13CCN4CC5=CCO[C@H]6CC(=O)N2[C@H]1[C@H]6[C@H]5C[C@H]43 | inactive | inactive
CCCCN(CCCC)C(=S)[S-].CCCCN(CCCC)C(=S)[S-].[Ni+2] | inactive | inactive
CC[C@]1(O)CC[C@H]2[C@@H]3CCC4=CCCC[C@@H]4[C@H]3CC[C@@]21C | inactive | inactive
CC(C)=C[C@@H]1[C@@H](C(=O)OCc2coc(Cc3ccccc3)c2)C1(C)C | inactive | inactive
CC(C)CCCCCCCOP(=O)(Oc1ccccc1)Oc1ccccc1 | inactive | inactive
CC(Cl)CN(C)C (stereo unspecified) | inactive | inactive
CCSC(=O)Cl | inactive | inactive
COP(=S)(OC)SCn1nnc2ccccc2c1=O | inactive | inactive
CC1=C2[C@H]3OC(=O)[C@@H](C)[C@@H]3CC[C@@]2(C)C=CC1=O | inactive | inactive
OC[P+](CO)(CO)CO |  | inactive
CC(C)(c1ccc(OCC2CO2)cc1)c1ccc(OCC2CO2)cc1 (stereo unspecified) | inactive | inactive
O=S(=O)(NS(=O)(=O)C(F)(F)F)C(F)(F)F |  | inactive
c1cc2c(c(N3CCNCC3)c1)OCCO2 |  | inactive
Oc1c(I)cc(I)cc1I |  | inactive
O=S(=O)(O)F |  | inactive
CC(C)C1(C)N=C(c2nc3ccccc3cc2C(=O)O)NC1=O (stereo unspecified) |  | inactive
N#CSCSC#N |  | inactive
